In PubChem BioAssay AID504332 (National Center for Advancing Translational Sciences (NCATS), 2011):
Screen size: about 350,000 compounds; about 31,000 (8.9%) were called active. Inconclusive results (about 15%) are left out. Calls come from the whole dose curve; as a rule, active = well fitted inhibition curve with a large enough effect; inconclusive = small, poorly fitted or top-dose-only effect; inactive = no such curve, though single readings can be large or run the other way. Shown is part of a subset that was picked to be rich in actives.

biological target: Histone-lysine N-methyltransferase EHMT2 (Homo sapiens) (UniProt Q96KQ7); assay: qHTS Assay for Inhibitors of Histone Lysine Methyltransferase G9a; details: G9a H3K9 monomethylation, AlphaScreen, 2 h; series mostly up to 59 µM; activity, negative = inhibition: at the top concentration; note: nearly all actives have a fitted effect of over 75% in size
Method in brief: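 Quantitative HTS format: methyltransferase activity on a biotin-tagged H3K9 peptide is measured by AlphaScreen, using a rabbit anti-monomethyl-H3K9 antibody with streptavidin donor and anti-IgG acceptor beads. Final levels are 20 nM enzyme, 500 nM peptide, 20 uM SAM; 2 h RT.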
% is set by controls: 0 for no effect and ±100 for the full control effect; potency is the fitted concentration of half-maximal effect.

Chain of Histone-lysine N-methyltransferase EHMT2 (Homo sapiens) (Q96KQ7 913-1193 limits assumed): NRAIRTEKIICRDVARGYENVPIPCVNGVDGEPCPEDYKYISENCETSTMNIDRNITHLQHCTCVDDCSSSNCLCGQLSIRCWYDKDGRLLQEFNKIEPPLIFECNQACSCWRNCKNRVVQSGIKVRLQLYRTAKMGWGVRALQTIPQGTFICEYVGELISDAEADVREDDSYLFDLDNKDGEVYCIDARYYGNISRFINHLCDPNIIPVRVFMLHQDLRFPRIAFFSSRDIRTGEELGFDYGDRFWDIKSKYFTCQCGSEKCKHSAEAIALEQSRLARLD

activity, negative = inhibition, inactive:
Cc1cccc(N2CCN(S(=O)(=O)c3ccc4[nH]c5c(c4c3)CCCCC5)CC2)c1C -34.1%, CCCCN(CC)C(=O)c1c[nH]c2ccc(S(=O)(=O)Nc3cccc(OC)c3)cc2c1=O -23.6%, COC(=O)c1c(C)oc2ccc(N(C(=O)Oc3ccccc3)S(=O)(=O)c3ccccc3)cc12 -0.954%, O=C(NCCNc1ccccc1[N+](=O)[O-])c1ccccc1F 2.67%, CCc1cccc(NC(=O)CN(c2ccc(C)c(C)c2)S(=O)(=O)c2ccsc2C(=O)OC)c1 5.26%, COc1ccccc1-n1ccnc1SCC(=O)NC(C)(C)C 19.7% [at 102 µM], O=c1onc(-c2cccs2)n1Cc1ccccc1 1.14% [at 12.7 µM], N#Cc1ccsc1NC(=O)CN1CCCCC1 -24.5% [at 102 µM], C#CCNc1ccc(C(=O)OCC)cc1 -3.3% [at 102 µM], COc1ccc(CCN=C2SCC(=O)N2Cc2ccccc2)cc1OC -8.24% [at 102 µM], Cc1ccccc1CNC(=O)C1CCCN(S(=O)(=O)N(C)c2ccc(F)cc2)C1 (centres undefined) -0.195%, CC[C@H](C)C(=O)N[C@H]1CCCN1C(=O)/C=C/c1ccccc1 11.1% [at 2.33 µM], COc1ccc(NC(=O)CCCN2C(=O)CCn3nc(-c4cn(C)c5ccccc45)cc32)cc1OC -18.7%, Cc1csc(=NC(=O)c2ccccc2)n1CCO -1.86%, COc1cccc(CNC(=O)C2CC(=O)N(C3CCCCCCC3)C2)c1 (centres undefined) 14.8%, CCCCOc1ccc(Cn2c(=O)oc3ccc(C)cc32)cc1OC 72.1%, CCn1cc(C(=O)NCc2ccc(C)cc2)c(=O)c2cc(S(=O)(=O)N3CCc4ccccc4C3)ccc21 -3.65%, CCCCOc1ccc(CSC(=N)N)cc1[N+](=O)[O-] 7.15% [at 12.7 µM], CCN(CC(=O)Nc1cccc(S(N)(=O)=O)c1)Cc1nc2ccccc2c(=O)[nH]1 -46.9% [at 102 µM], COc1ccc2cc(C3=CC(=O)C[C@H](c4ccc5c(c4)OCO5)C3)ccc2c1 7.57% [at 0.501 µM], CCOc1ccccc1CNC(=O)c1ccc2c(c1)nc1n2CCC(C)C1 (centres undefined) -6.28%, COc1ccccc1C(=O)Nc1c(C(=O)Nc2ccc(C)cc2)oc2ccccc12 -5.27%, COc1ccccc1NC(=O)c1oc2ccccc2c1NC(=O)C(C)C -1.25%, CCCc1nc2ccccc2c(C(=O)OCC(=O)c2ccc3c(c2)NC(=O)CO3)c1CC 16.7% [at 12.7 µM], CC(=O)N/C(=C\c1ccccc1)C(=O)OC(C)C(=O)N(C)c1ccccc1 (centres undefined) 7.54% [at 102 µM], COc1ccc(S(=O)(=O)NCC(c2ccc(N(C)C)cc2)N2CCCC2)cc1 (centres undefined) 0.776% [at 12.7 µM], COc1cccc(CNC(=O)Cn2c(=O)c3cccn3c3ccc(F)cc32)c1OC 10.8%, NC(=O)c1cc(S(=O)(=O)NCCCc2ccco2)cs1 -8.74% [at 102 µM], COc1ccccc1CNC(=O)CCCCn1c(=O)c2ccccc2n(CC(=O)Nc2cc(Cl)ccc2C)c1=O -19.7%, CC1CC(C)(C)CC2(C1)NC(=O)N(CC(=O)Nc1nccs1)C2=O (centres undefined) 13.6% [at 0.501 µM], Cc1cc(SCc2c(F)cccc2Cl)nc(=O)[nH]1 -5.25% [at 0.501 µM], Cc1ccc(C(=O)N2CCc3cc(CNC(=O)c4ccc(Br)cc4)ccc32)cc1 -38.8%, COc1ccccc1S(=O)(=O)NCc1ccc(C(=O)N(C)Cc2ccc(F)cc2)cc1 6.01% [at 2.33 µM], O=C(Nc1ccc2nc(SCC(=O)N3CCc4ccccc43)sc2c1)c1ccccc1F 33.7%, O=C(NCCCn1ccnc1)C(=O)c1cn(CC(=O)N2CCCCCC2)c2ccccc12 -41.8% [at 102 µM], CC1CCCN(Cc2c(O)ccc3c(=O)c(Oc4ccc(C(C)(C)C)cc4)c(C(F)(F)F)oc23)C1 (centres undefined) -6.89%, COc1ccc(NC(=S)N2CCCC(CO)C2)c(OC)c1 (centres undefined) -13.8% [at 102 µM], CCOc1ccccc1NC(=O)C1CCCN(S(=O)(=O)c2cn(C)cn2)C1 (centres undefined) 11.6%, COc1cc(C(=O)NCC(=O)NCCSc2ccc(Br)cc2)cc(OC)c1OC 10% [at 0.501 µM], COc1cc(OC)c(N2CC(C(=O)Nc3cc(Cl)ccc3N3CCOCC3)CC2=O)cc1Cl (centres undefined) -8.17%

Potency, active:
Cc1ccc(S(=O)(=O)C(C#N)c2nc3ccccc3nc2N2CCCC2)cc1C (centres undefined) 2.82 µM, CSC1=N/C(=C\C=C\c2cccs2)C(=O)S1 7.94 µM, COc1ccc(OCc2n[nH]c(=S)n2N)cc1 1.78 µM, CC(OC(=O)C1CC(=O)N(Cc2ccccc2)C1)C(=O)Nc1ccccc1[N+](=O)[O-] (centres undefined) 56.2 µM, O=C(O)c1ccc(NS(=O)(=O)c2ccc3c(c2)C(=O)c2cc(S(=O)(=O)Nc4ccc(C(=O)O)cc4)ccc2-3)cc1 50.1 µM, O=C(Nc1cccc(S(=O)(=O)N2CCCCC2)c1)c1ccc2c(c1)OCO2 1 µM, COc1cccc2sc(N(CCCN(C)C)C(=O)CCS(=O)(=O)c3ccccc3)nc12 8.91 µM, Cc1ccnc(-n2sc3ccccc3c2=O)n1 1 µM, CN1C(=O)/C(=C/c2ccco2)SC1=Nc1cccc(C(=O)O)c1 28.2 µM
